Inconclusive results are not listed. Activity calls are given as the source filed them. Rule for the calls, unless noted: active = hit-call score of the fitted dose curve at least 0.9, where 1 is the maximum; inactive = score below 0.9.
How the values were obtained:
[1] = target: Retinoic acid receptor RXR-alpha (Homo sapiens) (UniProt P19793); assay: ATG_RXRa_TRANS: Attagene TRANS-FACTORIAL HepG2 Assay for human Retinoid X Receptor alpha (RXRa) (AID 2283012; active = hit-call score of the fitted dose curve at least 0.9, where 1 is the maximum)
Sequence of Retinoic acid receptor RXR-alpha (Homo sapiens) (P19793 whole entry, looked up, the tested form may be a part): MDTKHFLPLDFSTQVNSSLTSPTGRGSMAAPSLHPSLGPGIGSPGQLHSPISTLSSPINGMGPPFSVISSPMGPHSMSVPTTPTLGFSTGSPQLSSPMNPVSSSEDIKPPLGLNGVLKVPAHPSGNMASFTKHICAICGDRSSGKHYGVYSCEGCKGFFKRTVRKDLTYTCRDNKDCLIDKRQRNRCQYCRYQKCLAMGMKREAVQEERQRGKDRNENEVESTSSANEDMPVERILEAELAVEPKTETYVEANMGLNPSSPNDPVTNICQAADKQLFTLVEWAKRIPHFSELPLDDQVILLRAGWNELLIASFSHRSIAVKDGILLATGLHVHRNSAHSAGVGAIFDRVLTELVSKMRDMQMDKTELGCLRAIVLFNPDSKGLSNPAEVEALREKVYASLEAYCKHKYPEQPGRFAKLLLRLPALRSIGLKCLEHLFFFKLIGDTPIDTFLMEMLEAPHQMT
How it was run: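 Transient transfection of human HepG2 with multiple GAL4-UAS reporter constructs; 24 h compound exposure; total RNA isolated, reverse-transcribed, PCR-amplified, 6-FAM labelled, HpaI-cut, resolved by capillary electrophoresis. Positive-direction fit versus DMSO.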

[2] = target: human Retinoid X Receptor beta (RXRb), RXRB (gene 6257) (UniProt P28702); assay: ATG_RXRb_TRANS: Attagene TRANS-FACTORIAL HepG2 Assay for human Retinoid X Receptor beta (RXRb) (AID 2283013; active = hit-call score of the fitted dose curve at least 0.9, where 1 is the maximum)
Sequence of human Retinoid X Receptor beta (RXRb), RXRB (gene 6257) (P28702 whole entry, looked up, the tested form may be a part): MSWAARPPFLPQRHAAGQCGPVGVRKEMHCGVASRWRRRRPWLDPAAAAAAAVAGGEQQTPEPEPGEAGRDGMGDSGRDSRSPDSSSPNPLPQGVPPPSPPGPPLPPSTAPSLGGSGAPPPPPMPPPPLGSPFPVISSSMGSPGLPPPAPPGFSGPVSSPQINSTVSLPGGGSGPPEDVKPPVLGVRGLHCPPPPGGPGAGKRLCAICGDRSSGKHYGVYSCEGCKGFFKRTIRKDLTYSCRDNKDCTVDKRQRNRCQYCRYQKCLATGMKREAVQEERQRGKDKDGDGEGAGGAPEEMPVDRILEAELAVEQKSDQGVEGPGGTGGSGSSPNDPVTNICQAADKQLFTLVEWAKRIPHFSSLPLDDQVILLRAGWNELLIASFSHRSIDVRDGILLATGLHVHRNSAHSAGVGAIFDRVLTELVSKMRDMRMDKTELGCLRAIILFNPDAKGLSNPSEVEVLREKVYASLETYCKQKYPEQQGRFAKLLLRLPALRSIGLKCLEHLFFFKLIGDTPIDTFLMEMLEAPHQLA
How it was run: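 Transfect HepG2 with GAL4-UAS multi-reporter constructs (chimeric NR-Gal4, TRANS format); dose compound 24 h; isolate RNA, RT-PCR, FAM primer extension, HpaI digest; quantify by capillary electrophoresis; positive direction vs DMSO.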

[3] = read-out: E-selectin (Homo sapiens) (UniProt P16581); assay: BSK_3C_Eselectin: BioMAP Diversity Plus: 3C Assay for Eselectin Biomarker Activity (AID 2283015); details: primary human endothelial cells (HUVEC); actives raise or lower the signal;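 for outcome: cell surface E-selectin protein quantified by ELISA 24 h after dosing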
How it was run: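 Primary human umbilical vein endothelial cells (3C system) were dosed with chemical and cell-surface E-selectin measured by ELISA 24 h later. Bidirectional curve fitting used DMSO as negative control and baseline.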

[4] = read-out: Interleukin-1 alpha (IL1a), IL1A (gene 3552); assay: BSK_BE3C_IL1a: BioMAP Diversity Plus: BE3C Assay for Interleukin-1 alpha (IL1a) Biomarker Activity (AID 2283016); details: primary human bronchial epithelial cells; actives raise or lower the signal
How it was run: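 BE3C primary human bronchial epithelium; cpd 24 h; IL-1a by ELISA; bidirectional fit vs DMSO; parallel SRB (0.1% SRB, 10% TCA fix, 560 nm) for cytotoxicity.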

[5] = read-out: Monocyte Chemoattractant Protein-1 (MCP1), CCL2 (gene 6347); assay: BSK_3C_MCP1: BioMAP Diversity Plus: 3C Assay for Monocyte Chemoattractant Protein-1 (MCP1) Biomarker Activity (AID 2283017); details: primary human endothelial cells (HUVEC); actives raise or lower the signal
How it was run: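 Primary human umbilical vein endothelial cells (3C system) were exposed to test chemical for 24 h, after which MCP-1 was quantified by ELISA. Activity was fitted bidirectionally against DMSO as negative control and baseline.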

[6] = read-out: Monocyte Chemoattractant Protein-1 (MCP1), CCL2 (gene 6347); assay: BSK_4H_MCP1: BioMAP Diversity Plus: 4H Assay for Monocyte Chemoattractant Protein-1 (MCP1) Biomarker Activity (AID 2283018); details: primary human endothelial cells (HUVEC); actives raise or lower the signal
How it was run: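 ELISA read-out of MCP-1 from human vascular endothelial primary cells taken at 24 hours after compound exposure. Activity was fitted in both directions relative to DMSO, which served as negative control.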

[7] = read-out: Human Leukocyte Antigen - DR isotype (HLADR), HLA-DRA (gene 3122); assay: BSK_3C_HLADR: BioMAP Diversity Plus: 3C Assay for Human Leukocyte Antigen - DR isotype (HLADR) Biomarker Activity (AID 2283019); details: primary human endothelial cells (HUVEC); actives raise or lower the signal;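 for outcome: ELISA of cell-surface HLA-DR on HUVEC 24 h after dosing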
How it was run: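 Primary human umbilical vein endothelial cells (3C system) were dosed with compound and cell-surface HLA-DR was quantified by ELISA at 24 h. Activity was fitted bidirectionally against DMSO as negative control and baseline.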

[8] = read-out: Interleukin-8 (IL8), CXCL8 (gene 3576); assay: BSK_3C_IL8: BioMAP Diversity Plus: 3C Assay for Interleukin-8 (IL8) Biomarker Activity (AID 2283020); details: primary human endothelial cells (HUVEC); actives raise or lower the signal
How it was run: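 ELISA read-out of IL-8 from human umbilical vein endothelium, measured 24 h after chemical dosing. Activity is expressed relative to DMSO negative control, with both increases and decreases fitted.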

[9] = target: human Vitamin D Receptor (VDR), VDR (gene 7421) (UniProt P11473); assay: ATG_VDR_TRANS: Attagene TRANS-FACTORIAL HepG2 Assay for human Vitamin D Receptor (VDR) (AID 2283022; active = hit-call score of the fitted dose curve at least 0.9, where 1 is the maximum)
Sequence of human Vitamin D Receptor (VDR), VDR (gene 7421) (P11473 whole entry, looked up, the tested form may be a part): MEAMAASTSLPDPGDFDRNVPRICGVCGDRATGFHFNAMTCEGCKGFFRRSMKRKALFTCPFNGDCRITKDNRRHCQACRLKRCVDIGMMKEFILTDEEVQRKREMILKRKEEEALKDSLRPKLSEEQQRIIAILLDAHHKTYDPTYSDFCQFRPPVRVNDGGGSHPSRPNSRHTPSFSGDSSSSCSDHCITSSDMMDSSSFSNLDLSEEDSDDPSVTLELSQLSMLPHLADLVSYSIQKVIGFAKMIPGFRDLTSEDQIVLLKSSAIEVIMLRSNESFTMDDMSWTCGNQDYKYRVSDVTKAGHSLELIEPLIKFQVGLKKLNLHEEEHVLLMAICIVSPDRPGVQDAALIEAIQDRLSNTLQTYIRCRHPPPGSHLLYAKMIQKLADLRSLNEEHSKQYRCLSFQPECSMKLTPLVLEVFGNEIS
How it was run: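 HepG2 cells were transiently transfected with multiple GAL4-UAS reporter units, so signal reflects exogenous chimeric receptor-Gal4 activity. After 24 h compound exposure, reporter mRNA was measured by RT-PCR, fluorescent labelling and capillary electrophoresis, fitted for gain of signal versus DMSO.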

[10] = BSK_3C_SRB: Viability Assessment in the BioMAP Diversity Plus: 3C Assay (AID 2283023); details: primary human endothelial cells (HUVEC);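 note: fitted both ways against DMSO so a hit may be signal rise or drop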
How it was run: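 Primary human umbilical vein endothelial cells in the 3C system were read 24 h after compound dosing. Total protein was stained with 0.1% sulforhodamine B after 10% TCA fixation and read at 560 nm, with bidirectional fitting against DMSO as baseline.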

[11] = read-out: Matrix Metallopeptidase 1 (MMP1), MMP1 (gene 4312); assay: BSK_BE3C_MMP1: BioMAP Diversity Plus: BE3C Assay for Matrix Metallopeptidase 1 (MMP1) Biomarker Activity (AID 2283024); details: primary human bronchial epithelial cells; actives raise or lower the signal
How it was run: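 Human bronchial epithelial cells (BE3C system) exposed to compound for 24 h; MMP1 then quantified by ELISA. Activity was fitted in both directions relative to DMSO.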

[12] = BSK_3C_Vis: BioMAP Diversity Plus: 3C Assay for Morphology Visualization (AID 2283025); details: primary human endothelial cells (HUVEC);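 note: fitted both ways so gain or loss versus DMSO counts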;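 for AC50: light microscopy image of cell morphology used as background control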
How it was run: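 Chemicals were added to primary human umbilical vein endothelium, cells were incubated 24 h, and morphology was then visualized by light microscopy. Gain or loss of signal was fitted bidirectionally relative to DMSO.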

[13] = read-out: Pselectin, SELP (gene 6403); assay: BSK_4H_Pselectin: BioMAP Diversity Plus: 4H Assay for Pselectin Biomarker Activity (AID 2283026); details: primary human endothelial cells (HUVEC); actives raise or lower the signal
How it was run: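 ELISA read-out of P-selectin on human umbilical vein endothelium after 24 h of dosing. Values derive from bidirectional fitting relative to DMSO. Parallel SRB protein staining flagged overt cytotoxicity.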

[14] = BSK_4H_SRB: Viability Assessment in the BioMAP Diversity Plus: 4H Assay (AID 2283027); details: primary human endothelial cells (HUVEC);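 note: cells exposed to compound for 24 h before staining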
How it was run: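 Human umbilical vein endothelial cells, 24 h after chemical dosing; total protein measured by 0.1% sulforhodamine B staining after 10% TCA fixation, read at 560 nm. Bidirectional fitting against DMSO.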

[15] = BSK_BE3C_SRB: Viability Assessment in the BioMAP Diversity Plus: BE3C Assay (AID 2283028); details: primary human bronchial epithelial cells
How it was run: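 Human primary bronchial epithelial cells were exposed to test chemicals for 24 h. Total protein in parallel cultures was then measured by staining with 0.1% sulforhodamine B after 10% TCA fixation, with absorbance read at 560 nm. Activity was fitted bidirectionally against DMSO.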

[16] = read-out: Thrombomodulin, THBD (gene 7056); assay: BSK_3C_Thrombomodulin: BioMAP Diversity Plus: 3C Assay for Thrombomodulin Biomarker Activity (AID 2283029); details: primary human endothelial cells (HUVEC); actives raise or lower the signal
How it was run: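 Read-out is ELISA of thrombomodulin on human umbilical vein endothelium 24 h after chemical dosing. Gain or loss of signal is scored relative to DMSO. Overt cytotoxicity is checked in parallel cultures by sulforhodamine B staining.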

[17] = read-out: Urokinase-type plasminogen activator receptor (uPAR), PLAUR (gene 5329); assay: BSK_4H_uPAR: BioMAP Diversity Plus: 4H Assay for Urokinase-type plasminogen activator receptor (uPAR) Biomarker Activity (AID 2283030); details: primary human endothelial cells (HUVEC); actives raise or lower the signal
How it was run: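 Primary human umbilical vein endothelial cells were exposed to chemical for 24 h before cell-surface uPAR was quantified by ELISA. Activity was fitted bidirectionally against the DMSO negative control baseline.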

[18] = read-out: Vascular endothelial growth factor receptor 2 (Homo sapiens) (UniProt P35968); assay: BSK_4H_VEGFRII: BioMAP Diversity Plus: 4H Assay for Vascular endothelial growth factor receptor 2 (VEGFR2) Biomarker Activity (AID 2283031); details: primary human endothelial cells (HUVEC); actives raise or lower the signal
How it was run: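 Primary human umbilical vein endothelial cells in the BioMAP 4H system were dosed with test chemical, and 24 h later VEGFRII was measured by ELISA. Activity was fitted bidirectionally against DMSO as negative control and baseline.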

[19] = target: human Thyroid Receptor alpha (THRa1), THRA (gene 7067) (UniProt P10827); assay: ATG_THRa1_TRANS: Attagene TRANS-FACTORIAL HepG2 Assay for human Thyroid Receptor alpha (THRa1) (AID 2283014; active = hit-call score of the fitted dose curve at least 0.9, where 1 is the maximum)
Sequence of human Thyroid Receptor alpha (THRa1), THRA (gene 7067) (P10827 whole entry, looked up, the tested form may be a part): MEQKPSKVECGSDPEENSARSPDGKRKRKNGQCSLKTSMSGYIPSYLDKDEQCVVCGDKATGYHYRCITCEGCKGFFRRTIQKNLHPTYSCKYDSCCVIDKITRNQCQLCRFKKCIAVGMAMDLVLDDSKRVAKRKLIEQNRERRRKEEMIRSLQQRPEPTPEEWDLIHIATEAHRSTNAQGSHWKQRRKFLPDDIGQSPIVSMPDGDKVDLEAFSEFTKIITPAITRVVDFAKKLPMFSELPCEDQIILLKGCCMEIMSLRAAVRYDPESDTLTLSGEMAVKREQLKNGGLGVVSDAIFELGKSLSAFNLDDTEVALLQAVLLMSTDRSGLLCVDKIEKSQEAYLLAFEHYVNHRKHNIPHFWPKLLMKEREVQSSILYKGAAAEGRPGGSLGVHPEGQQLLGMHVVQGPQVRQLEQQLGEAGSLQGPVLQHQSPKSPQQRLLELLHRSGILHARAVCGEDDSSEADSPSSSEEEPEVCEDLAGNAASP
How it was run: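 HepG2 cells transiently transfected with multiplexed GAL4-UAS reporter units for exogenous chimeric THRa1-Gal4; reporter mRNA measured 24 h after dosing by RT-PCR, 6-FAM labelling, HpaI digestion and capillary electrophoresis. Gain-of-signal fitted versus DMSO baseline.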

[20] = read-out: Monokine induced gamma interferon (MIG), CXCL9 (gene 4283); assay: BSK_3C_MIG: BioMAP Diversity Plus: 3C Assay for Monokine induced gamma interferon (MIG) Biomarker Activity (AID 2283021); details: primary human endothelial cells (HUVEC); actives raise or lower the signal
How it was run: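 Read-out is ELISA detection of MIG on human umbilical vein endothelial cells, taken 24 h after dosing. Gain or loss of signal was scored relative to DMSO controls using bidirectional curve fitting.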

Sequence of E-selectin (Homo sapiens) (P16581 whole entry, looked up): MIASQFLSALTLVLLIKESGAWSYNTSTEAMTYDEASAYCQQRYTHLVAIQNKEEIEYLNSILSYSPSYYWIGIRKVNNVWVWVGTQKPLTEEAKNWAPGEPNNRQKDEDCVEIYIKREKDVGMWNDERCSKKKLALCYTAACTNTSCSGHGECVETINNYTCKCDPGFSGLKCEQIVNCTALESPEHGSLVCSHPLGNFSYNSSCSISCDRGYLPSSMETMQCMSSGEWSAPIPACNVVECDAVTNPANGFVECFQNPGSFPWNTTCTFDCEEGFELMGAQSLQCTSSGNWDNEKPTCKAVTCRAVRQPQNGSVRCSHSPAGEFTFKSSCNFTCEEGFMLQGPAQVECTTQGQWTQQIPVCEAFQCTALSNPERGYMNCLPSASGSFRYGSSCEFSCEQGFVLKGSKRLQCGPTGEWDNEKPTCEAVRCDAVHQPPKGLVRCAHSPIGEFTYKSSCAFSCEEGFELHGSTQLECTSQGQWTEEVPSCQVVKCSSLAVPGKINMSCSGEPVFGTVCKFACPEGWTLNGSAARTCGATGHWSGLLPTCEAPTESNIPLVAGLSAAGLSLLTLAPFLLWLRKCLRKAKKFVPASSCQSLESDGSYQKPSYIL

SMILES: Cc1ccc(C(C)(C)C)c(O)c1
- outcome [1]: inactive
- AC50 [2]: 23.3 µM (active)
- AC50 [3]: 34.5 µM (active)
- outcome [4]: inactive
- AC50 [5]: 34.7 µM (active)
- outcome [6]: inactive
- outcome [7]: inactive
- outcome [8]: inactive
- outcome [9]: inactive
- outcome [10]: inactive
- outcome [11]: inactive
- outcome [12]: inactive
- outcome [13]: inactive
- outcome [14]: inactive
- outcome [15]: inactive
- AC50 [16]: 31.3 µM (active)
- outcome [17]: inactive
- outcome [18]: inactive

SMILES: CN(C)C(=O)NC1(c2ccccc2)CCN(CCC[C@]2(c3ccc(Cl)c(Cl)c3)CCCN(C(=O)c3ccccc3)C2)CC1
- AC50 [1]: 3.94 µM (active)
- AC50 [2]: 4.3 µM (active)
- outcome [19]: inactive
- outcome [3]: inactive
- outcome [4]: inactive
- AC50 [5]: 7.06 µM (active)
- outcome [6]: inactive
- outcome [7]: inactive
- AC50 [8]: 7.16 µM (active)
- outcome [20]: inactive
- AC50 [10]: 6.65 µM (active)
- outcome [11]: inactive
- AC50 [12]: 9.81 µM (active)
- outcome [13]: inactive
- outcome [14]: inactive
- outcome [15]: inactive
- outcome [16]: inactive
- outcome [17]: inactive
- outcome [18]: inactive

SMILES: CC(C)(O)c1ccc(CNC(=O)c2cccnc2Oc2ccc(F)cc2)cc1
- outcome [1]: inactive
- outcome [2]: inactive
- outcome [19]: inactive
- outcome [3]: inactive
- outcome [4]: inactive
- outcome [5]: inactive
- outcome [6]: inactive
- outcome [7]: inactive
- outcome [8]: inactive
- outcome [10]: inactive
- outcome [11]: inactive
- outcome [12]: inactive
- outcome [13]: inactive
- outcome [14]: inactive
- outcome [15]: inactive
- outcome [16]: inactive
- outcome [17]: inactive
- outcome [18]: inactive

SMILES: CC(C)OC(=O)C(C)(C)Oc1ccc(C(=O)c2ccc(Cl)cc2)cc1
- outcome [1]: inactive
- AC50 [2]: 26.9 µM (active)
- outcome [3]: inactive
- outcome [4]: inactive
- AC50 [5]: 30.2 µM (active)
- AC50 [6]: 25.3 µM (active)
- AC50 [7]: 14.2 µM (active)
- AC50 [8]: 14.1 µM (active)
- outcome [20]: inactive
- outcome [9]: inactive
- AC50 [10]: 14.8 µM (active)
- AC50 [11]: 13.3 µM (active)
- AC50 [12]: 39 µM (active)
- AC50 [13]: 32.8 µM (active)
- outcome [14]: inactive
- outcome [15]: inactive
- outcome [17]: inactive

SMILES: O=C(O)c1cccnc1
- outcome [1]: inactive
- outcome [2]: inactive
- outcome [19]: inactive
- outcome [3]: inactive
- outcome [4]: inactive
- outcome [5]: inactive
- outcome [6]: inactive
- outcome [7]: inactive
- outcome [8]: inactive
- outcome [10]: inactive
- outcome [11]: inactive
- outcome [12]: inactive
- outcome [13]: inactive
- outcome [14]: inactive
- outcome [15]: inactive
- outcome [16]: inactive
- outcome [17]: inactive
- outcome [18]: inactive

SMILES: CS(=O)(=O)c1ccc([C@@H](C[C@H]2CCC(=O)C2)C(=O)Nc2cnccn2)cc1Cl
- outcome [1]: inactive
- outcome [2]: inactive
- outcome [3]: inactive
- outcome [4]: inactive
- outcome [5]: inactive
- outcome [6]: inactive
- outcome [7]: inactive
- outcome [8]: inactive
- outcome [9]: inactive
- outcome [10]: inactive
- outcome [11]: inactive
- outcome [12]: inactive
- outcome [13]: inactive
- outcome [14]: inactive
- outcome [15]: inactive
- outcome [16]: inactive
- outcome [17]: inactive
- outcome [18]: inactive

SMILES: O=[Si]=O
- outcome [1]: inactive
- outcome [2]: inactive
- outcome [19]: inactive
- outcome [3]: inactive
- outcome [4]: inactive
- outcome [5]: inactive
- outcome [6]: inactive
- outcome [7]: inactive
- outcome [8]: inactive
- outcome [10]: inactive
- outcome [11]: inactive
- outcome [12]: inactive
- outcome [13]: inactive
- outcome [14]: inactive
- outcome [15]: inactive
- outcome [16]: inactive
- outcome [17]: inactive
